Experimental data from PubChem BioAssay (Tox21).
Inconclusive results are not listed. Active and inactive are the calls of the source. Unless noted, calls follow the shape of the dose curve; as a rule, active = well fitted curve in the direction sought with a large enough effect in the repeat runs; inconclusive = weak or mixed curves; inactive = no such curve, though single readings can be large; an effect the other way counts as inactive or inconclusive.

Key:
[1] = qHTS assay to identify small molecule antagonists of the sonic hedgehog signaling (Shh) pathway (AID 1259369; calls by dose curve; also: nearly all actives have a fitted effect of over 45% in size)
Outline: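 NIH/3T3-derived Gli1-Luc reporter cells plated 4 h, dosed with compound, then stimulated with conditioned medium for 24 h at 37 C. Firefly luciferase luminescence read after 30 min with detection reagent at room temperature.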

[2] = qHTS assay to identify small molecule agonists of the androgen receptor (AR) signaling pathway in the presence of an antagonist - cell viability counter screen (AID 1259379);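 also: MDA-kb2 human breast cancer cells carrying an MMTV luciferase reporter; series mostly up to about 92 µM; nearly all actives have a fitted effect of over 25% in size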
Outline: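 MDA-kb2 cells (MMTV-luciferase, AR/GR), 3,000/well, 5 h attachment, then 3.0 µM nilutamide (final) and compounds at 15 concentrations. Viability by CellTiter-Fluor fluorescence after 16 h at 37 °C, 0% CO2, in the reporter wells.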

[3] = qHTS assay to identify small molecule agonists of the estrogen receptor beta (ER-beta) signaling pathway - cell viability counter screen (AID 1259380); also: nearly all actives have a fitted effect of over 30% in size
Outline: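 ER-beta-UAS-bla HEK293T cells in medium with 2% charcoal-stripped FBS, pre-incubated 6 hr, then treated 16 hr at 37C. Cytotoxicity read in the same wells by CellTiter-Glo luminescence after 30 min at room temperature.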

[4] = qHTS assay to identify small molecule antagonists of the estrogen receptor beta (ER-beta) signaling pathway - cell viability counter screen (AID 1259382);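 also: HEK293T cells carrying ER-beta-UAS-bla reporter stimulated with estradiol; series mostly up to about 92 µM; nearly all actives have a fitted effect of over 55% in size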
Outline: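 ER-beta-UAS-bla HEK293T cells in 2% charcoal-stripped FBS medium, treated with compound plus 1 nM 17-beta-estradiol for 16 h at 37C. Viability read by CellTiter-Glo luminescence after 30 min at room temperature in the same wells.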

[5] = molecular target: Estrogen receptor (Homo sapiens) (UniProt P03372); test: qHTS assay to identify small molecule agonists of the estrogen receptor alpha (ER-alpha) signaling pathway in the presence of an antagonist (AID 1259383; calls by dose curve; also: top concentration of the series differs between compounds; nearly all actives have a fitted effect of over 15% in size)
Chain of Estrogen receptor (Homo sapiens) (P03372 whole entry, looked up): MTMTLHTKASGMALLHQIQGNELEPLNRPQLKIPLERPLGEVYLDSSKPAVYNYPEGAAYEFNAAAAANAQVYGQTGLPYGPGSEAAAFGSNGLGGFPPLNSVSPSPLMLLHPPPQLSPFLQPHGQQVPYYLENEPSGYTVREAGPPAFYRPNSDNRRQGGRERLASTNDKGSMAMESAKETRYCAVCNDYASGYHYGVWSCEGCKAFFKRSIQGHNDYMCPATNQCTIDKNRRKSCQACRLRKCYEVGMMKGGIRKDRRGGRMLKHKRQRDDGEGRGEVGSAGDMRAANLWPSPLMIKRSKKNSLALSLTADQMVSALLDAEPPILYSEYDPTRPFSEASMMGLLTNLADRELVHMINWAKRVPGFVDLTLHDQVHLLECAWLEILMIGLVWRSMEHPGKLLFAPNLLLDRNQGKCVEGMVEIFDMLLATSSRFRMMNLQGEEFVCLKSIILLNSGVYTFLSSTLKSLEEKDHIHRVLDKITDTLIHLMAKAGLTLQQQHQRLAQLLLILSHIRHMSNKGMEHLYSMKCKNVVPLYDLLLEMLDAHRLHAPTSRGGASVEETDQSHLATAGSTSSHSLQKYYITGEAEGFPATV
Outline: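 VM7Luc4E2 cells express endogenous full-length ER-alpha with an ERE-luciferase reporter and were hormone-deprived for 5 days. Compounds at 15 concentrations were added with 10.0nM ICI-182,780 for 22hr at 37C. Luminescence was read with ONE-Glo.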

[6] = qHTS assay to identify small molecule agonists of the estrogen receptor alpha (ER-alpha) signaling pathway in the presence of an antagonist - cell viability counter screen (AID 1259386);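 also: series mostly up to about 92 µM; cells exposed to compounds for 22 h at 37 °C before the viability read; nearly all actives have a fitted effect of over 30% in size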
Outline: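 Cell viability in VM7Luc4E2 cells (endogenous full-length ER-alpha) measured by CellTiter-Fluor fluorescence in the same wells as the luciferase screen. Cells pre-cultured 5 days in charcoal-stripped serum, then treated 22 h with compounds at 15 concentrations plus 10.0nM ICI-182,780.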

[7] = molecular target: Progesterone receptor (Homo sapiens) (UniProt P06401); test: qHTS assay to identify small molecule agonists of the progesterone receptor (PR) signaling pathway (AID 1346784; calls by dose curve; also: nearly all actives have a fitted effect of over 30% in size)
Chain of Progesterone receptor (Homo sapiens) (P06401 whole entry, looked up): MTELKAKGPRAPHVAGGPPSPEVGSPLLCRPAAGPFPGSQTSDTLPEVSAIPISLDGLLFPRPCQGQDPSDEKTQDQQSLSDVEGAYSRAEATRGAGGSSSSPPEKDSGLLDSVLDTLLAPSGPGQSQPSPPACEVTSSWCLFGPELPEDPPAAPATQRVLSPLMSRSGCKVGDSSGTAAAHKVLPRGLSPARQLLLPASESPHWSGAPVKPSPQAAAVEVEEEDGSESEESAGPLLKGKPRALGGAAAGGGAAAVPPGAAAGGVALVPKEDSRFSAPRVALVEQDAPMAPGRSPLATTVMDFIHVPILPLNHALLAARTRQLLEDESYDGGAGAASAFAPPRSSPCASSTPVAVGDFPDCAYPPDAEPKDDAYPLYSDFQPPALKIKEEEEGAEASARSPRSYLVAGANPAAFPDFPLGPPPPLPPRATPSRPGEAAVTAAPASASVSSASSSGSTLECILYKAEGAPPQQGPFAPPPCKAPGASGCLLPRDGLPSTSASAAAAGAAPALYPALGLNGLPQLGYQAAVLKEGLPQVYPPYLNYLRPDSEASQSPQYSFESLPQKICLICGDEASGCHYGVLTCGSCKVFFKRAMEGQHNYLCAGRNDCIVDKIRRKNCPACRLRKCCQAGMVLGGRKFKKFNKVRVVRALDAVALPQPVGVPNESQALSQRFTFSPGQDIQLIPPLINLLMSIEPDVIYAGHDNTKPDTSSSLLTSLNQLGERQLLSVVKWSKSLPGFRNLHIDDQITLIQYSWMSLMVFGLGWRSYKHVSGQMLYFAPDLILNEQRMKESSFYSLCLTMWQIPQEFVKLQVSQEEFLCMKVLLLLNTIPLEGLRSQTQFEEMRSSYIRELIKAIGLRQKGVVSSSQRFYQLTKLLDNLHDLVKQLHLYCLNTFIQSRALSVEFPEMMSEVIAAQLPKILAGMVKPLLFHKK
Outline: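 PR-UAS-bla HEK 293T cells carrying a UAS-driven beta-lactamase reporter were seeded in medium with 2% charcoal-stripped FBS, preincubated 6 hr at 37C, then exposed to compounds in DMSO for 16 hr; agonism was read by LiveBLAzer B/G FRET fluorescence.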

[8] = molecular target: Progesterone receptor (Homo sapiens) (UniProt P06401); test: qHTS assay to identify small molecule antagonists of the progesterone receptor (PR) signaling pathway (AID 1346795; active = well fitted inhibition curve with a large enough effect in the signal ratio in the repeat runs, not every such curve was filed as active; the % refers to the signal ratio)
Outline: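 PR-UAS-bla HEK293T cells carrying a UAS-driven beta-lactamase reporter were plated in medium with 2% charcoal-stripped FBS and rested 6 hr at 37C. Compounds were added with 1 nM R5020 (final) for 16 hr, then FRET substrate loaded 2 hr at room temperature.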

[9] = qHTS assay to identify small molecule antagonists of the progesterone receptor (PR) signaling pathway - cell viability counter screen (AID 1346798); also: series mostly up to about 92 µM; nearly all actives have a fitted effect of over 50% in size
Outline: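 PR-UAS-bla HEK293T cells in medium with 2% charcoal-stripped FBS were treated with compounds plus R5020 for 16 hr at 37C. Cell viability was then read by CellTiter-Glo luminescence after 30 min at room temperature in the same wells.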

[10] = qHTS assay to identify small molecule agonists of the progesterone receptor (PR) signaling pathway - cell viability counter screen (AID 1346799; calls by dose curve; also: nearly all actives have a fitted effect of over 45% in size)
Outline: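 PR-UAS-bla HEK293T cells, 3,000 per well in medium with 2% charcoal-stripped FBS, were preincubated 6 hr at 37C, then exposed to compounds for 16 hr; viability was read as CellTiter-Glo luminescence after 30 min at room temperature.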

[11] = qHTS assay to identify small molecule antagonists of the TGF-beta/Smad signaling pathway - cell viability counter screen (AID 1346824); also: nearly all actives have a fitted effect of over 50% in size
Outline: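 Cytotoxicity counter-screen run in the same wells as the beta-lactamase Smad reporter read: CellTiter-Glo luminescence after 30 min at room temperature. HEK 293T SBE-bla cells had 5 hr compound exposure at 37 C with TGF-beta1 (0.25 ng/mL stock).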

[12] = qHTS assay to identify small molecule agonists of the TGF-beta/Smad signaling pathway - cell viability counter screen (AID 1346829); also: top concentration of the series differs between compounds; nearly all actives have a fitted effect of over 45% in size
Outline: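 Cytotoxicity counter screen: CellTiter-Glo luminescence (30 min, room temperature) measured in the SBE-bla HEK 293T reporter wells after 5 hr compound treatment at 37 C and the 2 hr substrate step.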

[13] = qHTS assay to identify small molecule agonists of the TGF-beta/Smad signaling pathway (AID 1346859; active = well fitted activation curve with a large enough effect in the signal ratio in the repeat runs, not every such curve was filed as active; the % refers to the signal ratio; also: series mostly up to about 77 µM)
Outline: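 HEK 293T cells stably carrying a beta-lactamase reporter driven by the Smad binding element were seeded overnight, exposed to DMSO-dissolved compounds for 5 hr at 37 C, 5% CO2, then loaded with FRET substrate for 2 hr at room temperature.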

[14] = qHTS assay to identify small molecule agonists or antagonists of the thyroid stimulating hormone receptor (TSHR) signaling pathway - wild type cell line counter screen (AID 1259384; calls by dose curve)
Outline: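 Counter screen in untransfected Hek293: compounds (15-point titration, triplicate) plus phosphodiesterase inhibitor Ro20-1724 added after 18 h plating; 30 min RT. Intracellular cAMP via competitive d2/cryptate immunoassay, 1 h incubation.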

[15] = molecular target: Thyrotropin receptor (Homo sapiens) (UniProt P16473); test: qHTS assay to identify small molecule antagonists of the thyroid stimulating hormone receptor (TSHR) signaling pathway (AID 1259385; calls by dose curve; also: nearly all actives have a fitted effect of over 20% in size)
Chain of Thyrotropin receptor (Homo sapiens) (P16473 whole entry, looked up): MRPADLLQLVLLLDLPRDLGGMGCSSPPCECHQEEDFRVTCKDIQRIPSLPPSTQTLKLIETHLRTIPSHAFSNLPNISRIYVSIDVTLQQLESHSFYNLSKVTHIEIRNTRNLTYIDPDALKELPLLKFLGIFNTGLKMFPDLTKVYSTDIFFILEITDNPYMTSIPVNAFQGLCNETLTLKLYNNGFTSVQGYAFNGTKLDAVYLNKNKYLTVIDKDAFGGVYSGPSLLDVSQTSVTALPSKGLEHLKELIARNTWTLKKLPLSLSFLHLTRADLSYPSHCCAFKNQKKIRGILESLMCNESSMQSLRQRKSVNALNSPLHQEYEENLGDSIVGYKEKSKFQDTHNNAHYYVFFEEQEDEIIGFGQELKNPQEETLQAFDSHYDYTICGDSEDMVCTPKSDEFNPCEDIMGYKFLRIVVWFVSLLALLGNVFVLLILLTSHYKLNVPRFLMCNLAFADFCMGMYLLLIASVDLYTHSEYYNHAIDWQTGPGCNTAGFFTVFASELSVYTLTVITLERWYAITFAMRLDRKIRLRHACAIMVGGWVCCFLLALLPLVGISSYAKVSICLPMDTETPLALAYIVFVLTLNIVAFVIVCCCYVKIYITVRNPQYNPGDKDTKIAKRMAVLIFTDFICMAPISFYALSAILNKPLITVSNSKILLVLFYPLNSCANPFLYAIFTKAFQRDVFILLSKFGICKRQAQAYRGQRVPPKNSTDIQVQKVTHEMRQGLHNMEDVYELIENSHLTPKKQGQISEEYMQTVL
Outline: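 Antagonist mode: compound-treated TSHR-expressing HEK293 cells were stimulated with 1.5 ng/mL TSH (final) in presence of Ro20-1724 for 30 min at RT. HTRF cAMP detection after 1 h; each compound tested at 15 concentrations, triplicate.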

[16] = molecular target: Thyrotropin-releasing hormone receptor (Homo sapiens) (UniProt P34981); test: qHTS assay to identify small molecule antagonists of the thyrotropin-releasing hormone receptor (TRHR) signaling pathway (AID 1346877; active = well fitted inhibition curve with a large enough effect in the repeat runs, not every such curve was filed as active; also: series mostly up to about 51 µM)
Chain of Thyrotropin-releasing hormone receptor (Homo sapiens) (P34981 whole entry, looked up): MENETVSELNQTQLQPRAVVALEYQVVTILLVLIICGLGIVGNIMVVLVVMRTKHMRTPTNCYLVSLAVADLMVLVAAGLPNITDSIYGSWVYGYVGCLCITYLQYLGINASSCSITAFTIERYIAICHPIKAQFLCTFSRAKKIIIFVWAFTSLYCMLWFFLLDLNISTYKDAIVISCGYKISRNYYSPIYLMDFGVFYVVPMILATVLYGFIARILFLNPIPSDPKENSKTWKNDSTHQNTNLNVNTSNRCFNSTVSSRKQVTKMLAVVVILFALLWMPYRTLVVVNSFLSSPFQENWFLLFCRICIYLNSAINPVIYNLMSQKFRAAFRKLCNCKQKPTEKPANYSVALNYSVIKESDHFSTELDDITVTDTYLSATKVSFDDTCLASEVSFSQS
Outline: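 TRHR-expressing HEK293 cells loaded with calcium dye for 2 h at 37 C; compounds pre-incubated 5 min at room temperature before TRH challenge at 1 nM final. Intracellular calcium fluorescence read kinetically for 3 min; 15 concentrations in triplicate.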

[17] = molecular target: Thyrotropin-releasing hormone receptor (Homo sapiens) (UniProt P34981); test: qHTS assay to identify small molecule agonists of the thyrotropin-releasing hormone receptor (TRHR) signaling pathway (AID 1346891; calls by dose curve; also: series mostly up to about 58 µM)
Outline: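 TRHR-expressing HEK293 cells were plated 18 h at 37 °C/5% CO2, loaded with calcium dye 2 h at 37 °C, then given compound in DMSO; fluorescence was read kinetically for 3 min at 1 s intervals.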

Measured: Potency

CC1=CCC(C(C)C)C=C1 (stereo not drawn)
not listed: [14] | [15] | [16] | [17]
inactive: all other assays above

C=CC(C)(CCC=C(C)C)OC(=O)c1ccccc1 (stereo not drawn)
not listed: [5]
inactive: all other assays above

O=S1(=O)N=C(O)c2ccccc21
not listed: [5] | [16]
inactive: all other assays above

CCOC(=S)SSC(=S)OCC
not listed: [2] | [10] | [16] | [17]
inactive: all other assays above

Cc1ccccc1N=Nc1ccc(N=Nc2c(O)ccc3ccccc23)c(C)c1
not listed: [2] | [4] | [9]
inactive: all other assays above

O=C(c1ccccc1)c1ccc2n1CCC2C(=O)O (stereo not drawn)
not listed: [5] | [10] | [13] | [14] | [15] | [16] | [17]
inactive: all other assays above

C=CC[N+]1([C@H]2C[C@H]3[C@@H]4CC[C@H]5C[C@H](OC(C)=O)[C@@H](N6CCCCC6)C[C@]5(C)[C@H]4CC[C@]3(C)[C@H]2OC(=O)CC)CCCCC1
not listed: [2] | [11]
inactive: all other assays above

CCCCCCCCCCCCCCCBr
not listed: [3] | [10] | [16] | [17]
inactive: all other assays above

CCCCC(CC)(CO)CO
not listed: [3] | [5] | [10]
inactive: all other assays above
